Consider 13 molecules from PubChem BioAssay (NCI).

Among the test systems are SK-MEL-2 melanoma; EKVX NSCLC; SN12C renal; UO-31 renal; TK-10 renal; ACHN renal; CAKI-1 renal; A498 renal; CCRF-CEM leukemia; MOLT-4 leukemia.
Common to all, as to experiment: NCI-60 one-dose screen, 48 h (100 = growth as untreated, 0 = no growth, -100 = all killed)
What all share (details): 10 µM unless noted

Compounds without any hit were thinned out: in the full panel of roughly 83,000, 20% have a hit.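 Single-dose data. Exposure time 48 hours. Values below 10 considered active.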 Values without a mark were called inactive. Active and inactive are the calls of the source.

With `O=C(Cc1ccccc1)c1ccc(Cl)cc1`, the growth was 99% in the experiment with SK-MEL-2 melanoma; 87.4% in the experiment on EKVX NSCLC; 89% with SN12C renal; 111% with UO-31 renal; 99.5% with TK-10 renal; 103% with ACHN renal. Besides, the growth with CAKI-1 renal is 75.2%; in the experiment with A498 renal, 90.9%; with CCRF-CEM leukemia it was 99.1%; in the experiment on MOLT-4 leukemia, 84.2%.
With `CC/C(Cc1ccccc1)=C(/c1ccc(O)cc1)c1ccc(OCCN2CCCC2)cc1`, the growth in the experiment on SK-MEL-2 melanoma was -52.3% (active); in the experiment with EKVX NSCLC, -21.4% (active); in the experiment on SN12C renal, -11.6% (active); in the experiment on UO-31 renal, -79.8% (active); in the experiment with TK-10 renal, 13.1%; in the experiment with ACHN renal, -68.5% (active). Besides, the growth with CAKI-1 renal is -72.4% (active); with A498 renal, 54.9%; with CCRF-CEM leukemia it was -33.3% (active); with MOLT-4 leukemia it was -22.7% (active).
Turning to `C=C1CC2(OC1=O)C(=O)N(CCCCCCCN1C(=O)C3(CC(=C)C(=O)O3)c3ccccc31)c1ccccc12` (stereo not given), the growth with SK-MEL-2 melanoma is 61.2%; in the experiment on EKVX NSCLC, 88.4%; with SN12C renal, -50.9% (active); with UO-31 renal, -24.6% (active); with TK-10 renal, 45.2%; in the experiment on ACHN renal it was 15.8%. The growth in the experiment on CAKI-1 renal is 40.3%; in the experiment with A498 renal, 53.5%; in the experiment on CCRF-CEM leukemia, -14.8% (active); with MOLT-4 leukemia, 3.14% (active).
In the case of `COc1cc2c(cc1O)CCc1cc(O)cc(OC)c1-2`, the growth in the experiment on SK-MEL-2 melanoma was 88.6%; in the experiment with EKVX NSCLC, 92.7%; in the experiment with SN12C renal, 89.4%; with UO-31 renal, 95.3%; in the experiment on TK-10 renal, 126%; in the experiment with ACHN renal, 95.4%. For the same molecule, the growth with CAKI-1 renal was 94.8%; in the experiment with A498 renal, 79.4%; with CCRF-CEM leukemia, 70.7%; in the experiment with MOLT-4 leukemia, 74.7%.
For the molecule `COC1/C=C\OC2(C)Oc3c(C)c(O)c4c(O)c(c(CN(C)CCO)c(O)c4c3C2=O)NC(=O)/C(C)=C\C=C/C(C)C(O)C(C)C(O)C(C)C(OC(C)=O)C1C` (stereo not given), the growth in the experiment on SK-MEL-2 melanoma was 105%; with EKVX NSCLC, 95.1%; with SN12C renal it was 105%; with UO-31 renal, 80.3%; in the experiment on TK-10 renal, 114%; in the experiment on ACHN renal, 103%. The growth was 68.5% in the experiment with CAKI-1 renal, 115% in the experiment on A498 renal, 98.3% in the experiment with CCRF-CEM leukemia and 112% in the experiment on MOLT-4 leukemia.
As for `COc1cccc(-c2cn3c(ccc4ccccc43)n2)c1`, the growth in the experiment with SK-MEL-2 melanoma was 22.1%; in the experiment with EKVX NSCLC, 20.8%; with SN12C renal it was 40.2%; in the experiment on UO-31 renal, 37.2%; in the experiment on TK-10 renal, 88.8%; in the experiment with ACHN renal, 40.1%. Moreover, the growth was 32.4% in the experiment with CAKI-1 renal, -3.78% (active) in the experiment on A498 renal, 26.6% in the experiment on CCRF-CEM leukemia and 48.7% in the experiment with MOLT-4 leukemia.
Consider `CCCNc1nc(SC)nc(-c2cccc(N)c2)c1C#N`, for which the growth in the experiment with SK-MEL-2 melanoma is 111%; in the experiment on EKVX NSCLC, 82.6%; in the experiment with SN12C renal, 90.1%; in the experiment on UO-31 renal it was 76.8%; in the experiment with TK-10 renal, 150%; in the experiment with ACHN renal, 97.7%. Further, the growth was 73% with CAKI-1 renal, 72.4% in the experiment with A498 renal, 108% in the experiment on CCRF-CEM leukemia and 101% in the experiment with MOLT-4 leukemia.
`COc1cc(NCCCCN=C(N)N)c2ncccc2c1`: the growth in the experiment on SK-MEL-2 melanoma is 27.3%; with EKVX NSCLC, 65.2%; with SN12C renal, -14.5% (active); in the experiment with UO-31 renal, 90.3%; in the experiment with TK-10 renal, 70.9%; with ACHN renal, 93.6%. Moreover, the growth is 98.2% with CAKI-1 renal, 74.5% in the experiment with A498 renal, 90.7% with CCRF-CEM leukemia and 67.5% in the experiment with MOLT-4 leukemia.
`Fc1ccc(Cc2ccc(F)cc2)cc1`: the growth is 111% in the experiment with SK-MEL-2 melanoma; 105% in the experiment with EKVX NSCLC; 95.7% with SN12C renal; 79.7% with UO-31 renal; 101% in the experiment on TK-10 renal; 104% in the experiment with ACHN renal. Further, the growth in the experiment with CAKI-1 renal is 94.8%; with A498 renal it was 99.7%; in the experiment with CCRF-CEM leukemia, 107%; in the experiment on MOLT-4 leukemia, 94.5%.
For the molecule `CS(=O)(CCCCN=C=S)=NC(=O)c1c(F)c(F)c(F)c(F)c1F` (stereo not given), the growth in the experiment on SK-MEL-2 melanoma is 88.3%; in the experiment on EKVX NSCLC, 99%; in the experiment on SN12C renal it was 90.9%; in the experiment with UO-31 renal it was 90%; with TK-10 renal, 76.9%; in the experiment with ACHN renal it was 49.6%. For the same molecule, the growth in the experiment on CAKI-1 renal is 96.3%; with A498 renal, 88.8%; in the experiment with CCRF-CEM leukemia, 73.5%; in the experiment with MOLT-4 leukemia it was 82.5%.
`NC1=CC(=O)C(=O)c2ccccc21`: the growth was 75.1% in the experiment on SK-MEL-2 melanoma; 76.2% with EKVX NSCLC; 84.2% with SN12C renal; 71.3% in the experiment with UO-31 renal; 114% with TK-10 renal; 85.2% in the experiment on ACHN renal. Moreover, the growth in the experiment with CAKI-1 renal was 91.3%; with A498 renal, 101%; in the experiment with CCRF-CEM leukemia, 93%; in the experiment with MOLT-4 leukemia, 74.1%.
In the case of `CCOC(=O)CC(=O)c1c(C)cc(C)cc1C`, the growth is 93.4% with SK-MEL-2 melanoma; 105% in the experiment on EKVX NSCLC; 94.1% in the experiment on SN12C renal; 92.9% with UO-31 renal; 116% with TK-10 renal; 83.7% in the experiment on ACHN renal. Also, the growth in the experiment on CAKI-1 renal was 97%; with A498 renal it was 96.8%; in the experiment on CCRF-CEM leukemia, 90.9%; with MOLT-4 leukemia it was 78.7%.
Turning to `O=C(CN1CCN(c2cc3c(cc2F)c(=O)c(C(=O)O)cn3C2CC2)CC1)Nc1nc(-c2ccccc2)cs1`, the growth in the experiment with SK-MEL-2 melanoma was 94.6%; in the experiment on EKVX NSCLC, 91.4%; in the experiment on SN12C renal, 71.2%; in the experiment with UO-31 renal, 81.7%; with TK-10 renal, 82.9%; in the experiment on ACHN renal, 89.5%. Further, the growth with CAKI-1 renal is 93.8%; in the experiment with A498 renal, 65.2%; in the experiment on CCRF-CEM leukemia it was 79.1%; in the experiment on MOLT-4 leukemia, 89%.
